From PubChem
Most compounds without a hit are left out; they make up all but 11% or so of the library.
L3MBTL1 block = L3MBTL1 (human) inhibition | AlphaScreen L3MBTL1–H3K9me1 peptide binding | 230,000 compounds, 0.66% hits | Potency, µM (series often up to 57.1 µM), inactives show top-dose activity, negative = inhibition, hits mostly inhibitors; note: % is set by controls: 0 for no effect and ±100 for the full control effect; nearly all actives have a fitted effect of over 60% in size
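AlphaScreen assay: L3MBTL1 (50 nM final) was preincubated 30 min at room temperature with biotinylated H3(1-15)K9me1 peptide (75 nM final), then 30 min with library compounds; streptavidin donor and nickel chelate acceptor beads (10 ug/mL final) added, 30 min dark.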
JMJD2A Tudor inh = JMJD2A Tudor domain (human) inhibition | 390,000 compounds, 4.4% hits | Potency, µM (series often up to 114 µM), for inactives: at the highest dose activity change, negative = inhibition, most hits filed as inhibitors | AlphaScreen JMJD2A-Tudor / H3K4me3 peptide binding | O75164; note: % is set by controls: 0 for no effect and ±100 for the full control effect; nearly all actives have a fitted effect of over 50% in size
G9a block = inhibitors of human histone lysine methyltransferase G9a; Potency, µM (doses to about 102 µM), without a hit: at the top dose activity, negative = inhibition, hits mostly inhibitors; Q96KQ7; 350,000 compounds, 8.8% hits; AID 504332; G9a H3K9 monomethylation, AlphaScreen, 2 h; note: % is set by controls: 0 for no effect and ±100 for the full control effect; nearly all actives have a fitted effect of over 75% in size
Target sequence (Q96KQ7 913-1193 limits assumed): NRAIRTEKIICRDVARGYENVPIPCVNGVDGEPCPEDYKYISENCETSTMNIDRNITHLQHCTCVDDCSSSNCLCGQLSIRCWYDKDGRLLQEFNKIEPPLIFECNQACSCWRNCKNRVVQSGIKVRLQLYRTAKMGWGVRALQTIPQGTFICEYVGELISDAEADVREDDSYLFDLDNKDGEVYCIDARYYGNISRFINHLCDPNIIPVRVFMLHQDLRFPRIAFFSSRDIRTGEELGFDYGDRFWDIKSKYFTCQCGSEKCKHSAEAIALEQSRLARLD
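AlphaScreen detection with an anti-monomethyl H3K9 antibody quantified product after a 2 h room-temperature reaction containing 500 nM biotinylated H3K9 peptide, 20 µM SAM and 20 nM enzyme, which had been preincubated 15 min with compound.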
HP1b chromo inh = blocks HP1-beta chromodomain binding to methylated histone tails. Potency, µM (highest dose often 114 µM), for the others: at the highest dose activity change, negative = inhibition, usual class: inhibitors. 390,000 compounds, 0.56% hits. P83916. AlphaScreen HP1-beta / biotin-H3K9me3 peptide binding. AID 540317; note: nearly all actives have a fitted effect of over 70% in size
Target sequence (P83916 whole entry, looked up): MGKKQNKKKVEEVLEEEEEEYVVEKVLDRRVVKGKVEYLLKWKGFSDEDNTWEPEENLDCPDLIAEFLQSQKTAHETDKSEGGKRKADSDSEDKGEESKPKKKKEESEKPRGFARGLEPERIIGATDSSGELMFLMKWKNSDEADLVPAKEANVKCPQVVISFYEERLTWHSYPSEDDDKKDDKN
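HP1-beta protein (50 nM final) preincubated 30 min at room temperature with biotinylated H3(1-18)K9me3 peptide (50 nM) in PBS pH 7.4, 0.01% Tween-20, then compound added for 30 min. AlphaScreen streptavidin donor/nickel chelate acceptor beads (10 ug/mL final), 30 min dark, luminescence read.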
BAZ2B inh = blocks human BAZ2B; 360,000 compounds, 4.4% hits; AlphaScreen BAZ2B-H3K14Ac peptide displacement; Q9UIF8; Potency, µM (titrated, usually from 114 µM), without a hit: at the top dose activity change, negative = inhibition, actives largely listed as inhibitors; AID 504333; note: % is set by controls: 0 for no effect and ±100 for the full control effect; nearly all actives have a fitted effect of over 60% in size
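AlphaScreen displacement of biotin-H3(5-23)K14Ac peptide (50 nM final) from BAZ2B (50 nM final) in PBS pH 7.4, 0.01% Tween-20; complex preformed 30 min RT, then compounds (top 110 uM) 30 min RT, beads 20 min dark.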
Starred values were filed as active, the others as inactive; ? = inconclusive; nt = not tested or not shown; [ ] = another dose, or the depositor's remark. Calls come from the whole dose curve; as a rule, active = well fitted inhibition curve with a large enough effect; inconclusive = small, poorly fitted or top-dose-only effect; inactive = no such curve, though single readings can be large or run the other way. Potency is the fitted concentration of half-maximal effect.

SMILES | L3MBTL1 block | JMJD2A Tudor inh | G9a block | HP1b chromo inh | BAZ2B inh
Cc1cc(/C=N/NC(N)=S)c(C)n1-c1ccc(Cl)c(Cl)c1 | ? | ? | ? | 3.2% | -7.2%
Cc1onc(-c2c(F)cccc2Cl)c1C(=O)ONC(=O)c1ccco1 | nt | 39.8µM* | 50.1µM* | 28.6% | -7.5%
COc1cccc(-c2nc(CC(=O)O)cs2)c1OC | nt | 4.6%[57.1 µM] | -8.3%[12.7 µM] | 32.4% | -7.7%
COc1ccc(NC(=S)N(CCc2c(C)[nH]c3ccc(C)cc23)Cc2cccnc2)cc1 | -5.7% | 50.1µM* | 50.1µM* | -21.8% | 35.5µM*
CCN(CC)CCNC(=O)/C(=N\O)c1ccccn1 | 8.8% | ? | -19.7%[12.7 µM] | 29.1% | ?
COCCCNc1nc(=S)[nH]c2cc(OC)c(OC)cc12 | -7.7% | -23.2% | -1.8%[59 µM] | 34.4% | -25.8%
Cc1c(Cl)cccc1-n1nnc(-c2nc(-c3ccc4c(c3)OCO4)no2)c1C | nt | -2.9% | -0.1%[59 µM] | 25.8% | -3.8%
Cc1ccc(SCC(=O)n2nc(C)cc2C)cc1 | 4.8% | -15.2% | -2.1%[59 µM] | 19.9% | -4.2%
CCC(=O)c1ccc(OCC(=O)N2CCc3cc(OC)c(OC)cc3C2)cc1 | -4.1% | -14.2% | -34.7%[12.7 µM] | 39.6% | 9.4%
CCCN(CCC)C(=O)CC(c1ccc(F)cc1)c1ccco1 (centres undefined) | nt | -32.8% | 44.7µM* | 38.8% | -31.6%
CCc1ccccc1NC(=O)c1ccc(=O)n(Cc2ccc(F)cc2)c1 | nt | 4.8% | 2.5%[59 µM] | 27.6%[57 µM] | 1.3%
CC1CCCCN1C(=O)c1cccc(NC2=C(Cl)C(=O)N(Cc3ccccc3)C2=O)c1 (centres undefined) | -8.8% | ? | -12.1%[12.7 µM] | 12.4% | -6.8%
Cc1c(C(=O)NCc2ccco2)oc2ccc(Br)cc12 | ? | -10.3% | ? | 9.5% | ?
Cc1ccccc1/C=N/N1CCN(c2ccccc2)CC1 | ? | ? | 28.2µM* | ? | 20µM*
CCn1c(=O)cc(OCC(=O)N2CCN(c3cccc(Cl)c3)CC2)c2ccccc21 | nt | 5.1% | ? | 13.8% | ?
O=C(NCc1ccco1)/C(=C/c1ccc(C(F)(F)F)cc1)c1nc2ccccc2[nH]1 | -4.2% | -24.4% | 15.8µM* | 37.3% | -9.6%
CCCC(=O)Nc1cccc(OCc2cc(=O)n3cccc(C)c3n2)c1 | nt | -6.8% | -2.9%[59 µM] | 2.1%[57 µM] | -3.1%
O=C(C1CCCN(C2CC(=O)N(c3ccc(Cl)cc3)C2=O)C1)N1CCCC1 (centres undefined) | nt | -5.6% | 79.4µM* | 40.1% | -2.0%
COc1ccc(-n2c(=O)c3sc4ccccc4c3n(CC(=O)Nc3ccccc3F)c2=O)cc1 | nt | -11.6% | 1.3%[59 µM] | 26.8% | -5.2%
Clc1cccc(CSc2nnc(-c3cccnc3)n2Cc2ccco2)c1 | -7.7% | -18.7% | ? | 9.2% | 6.1%
CC1CCCCN1S(=O)(=O)c1ccc(C(=O)Nc2nnc(C3CC3)o2)cc1 (centres undefined) | nt | -32.6% | -0.7% | 42.5% | 50.1µM*
CC1=CC(C)(C)NC(=S)N1c1cc(C)cc(C)c1 | nt | -15.1% | -7.0%[59 µM] | 22.8% | -34.2%
CCCCN(c1ccccc1)S(=O)(=O)c1cc2c3c(c1)C(C)C(=O)N3CCC2 (centres undefined) | nt | -12.3% | 5.1%[59 µM] | 27.2% | -2.1%
COc1ccc2[nH]c(O)c(N=NC(=O)Cc3cccs3)c2c1 | nt | 28.2µM* | -119.9%[59 µM] | -24.4% | 35.5µM*
CCOC(=O)c1cc2c(=O)n3ccccc3nc2n(C(C)C)c1=NC(=O)c1ccncc1 | 2.4% | ? | 56.2µM* | -7.3% | -0.4%
SMILES | L3MBTL1 block | JMJD2A Tudor inh | G9a block | HP1b chromo inh | BAZ2B inh
Cc1cc(C)nc(SCC(=O)N/N=C/c2cc(C)n(-c3ccccc3C)c2C)n1 | -13.1% | ? | 50.1µM* | ? | 44.7µM*
O=C1C(O)=CC(=C(c2ccccc2)c2ccccc2)c2ccccc21 | nt | 14.1µM* | nt | 12.6µM* | nt
CC(C1CC2CCC1C2)n1c(-c2ccco2)n[nH]c1=S (centres undefined) | -14.7% | 20µM* | 2.24µM* | ? | ?
CCn1c(SCC(N)=O)nc2sc3c(c2c1=O)CCN(C)C3 | -7.6% | -24.1% | 56.2µM* | 30.7% | -2.3%
COc1ccc(C2C(C(=O)Nc3ccc(C)cc3C)=C(C)Nc3nc(SC)nn32)cc1OC (centres undefined) | nt | -15.0% | 11.3%[59 µM] | 7.4% | 0.5%
Cc1ccc(-c2csc(NCCn3c(-c4ccncc4)nc4cc(C(F)(F)F)ccc43)n2)cc1 | -8.3% | -33.6% | nt | 19.7% | nt
O=C(O)c1cc(N/N=C/c2ccncc2)ccc1Cl | 3.6% | -7.4% | -46.3%[59 µM] | 18.0%[57 µM] | -2.4%
Cn1c(N)c(C(=O)NCc2ccccc2)sc1=S | 1.7% | 89.1µM* | ? | ? | ?
COc1ccc(Cn2ccnc2SCC(=O)Nc2ccccc2OC)cc1 | nt | ? | 44.7µM* | -8.9% | ?
Cn1c(=O)c2c(ncn2CCCC(=N)N2CCOCC2)n(C)c1=O | 7.7% | 50.1µM* | 5.3%[12.7 µM] | -7.9% | -2.3%
CCN(CCCNC(=O)CN1N=C(c2ccccc2)CCC1=O)c1cccc(C)c1 | nt | ? | 14.1µM* | ? | ?
O=C(NNC(=S)NCc1ccco1)c1cccs1 | 10.7% | ? | ? | 12.9% | -3.9%
CC(=O)C1=C(O)C(=O)N(c2ccc(S(N)(=O)=O)cc2)C1c1ccc([N+](=O)[O-])cc1 (centres undefined) | 5.4% | -7.4% | 12.7%[0.501 µM] | 21.7% | ?
O=C(NNc1nc2cc3c(cc2s1)OCCO3)c1ccc(F)cc1 | -3.8% | -13.9% | 50.1µM* | 23.1% | -9.1%
Cc1nc2cc(N=NC3=C(O)CCCC3=O)ccc2s1 | -26.4% | ? | ? | -17.1% | 56.2µM*
Cc1cccc(NC(=O)c2ccccc2NC(=O)c2ccccc2)n1 | nt | 8.4% | 26.7% | 84.0% | 2.4%
Cc1ccc2nc(-c3ccncc3)c(Nc3ccccc3C)n2c1 | nt | -17.5% | 10.4%[59 µM] | 19.8% | -11.4%
O=C(N/N=C/c1cc([N+](=O)[O-])ccc1O)c1cc(-c2ccccc2)nc2ccccc12 | ? | ? | ? | 9.5% | 31.6µM*
CCOc1ccc(CNCc2c(C(=O)O)c(C)n(Cc3c(F)cccc3Cl)c2C)cc1OC | nt | ? | -25.0%[59 µM] | -6.9% | -34.7%
CC(=O)Nc1ccc(S(=O)(=O)N2CCCc3ccccc32)cc1 | -0.2% | -16.0% | 0.0%[12.7 µM] | 22.0% | 1.4%
CCC1CCCCN1C(=O)CCS(=O)(=O)c1cc2c(cc1C)NC(=O)CO2 (centres undefined) | nt | ? | 8.91µM* | ? | ?
O=C(COc1cccc(Cl)c1)N1CCC(c2nc3ccccc3s2)CC1 | nt | -3.3% | -0.1%[59 µM] | 18.5% | 6.7%
CN(C)c1ccc(C2C3=C(CCCC3=O)OC3=C2C(=O)CCC3)cc1 | -10.9% | ? | ? | -6.8% | -37.7%
Cc1ccc(C(=O)C2=C(O)C(=O)N(Cc3ccco3)C2c2cccc(Cl)c2)o1 (centres undefined) | nt | 25.1µM* | 39.8µM* | 1.4% | ?
COc1cc(C(=O)Nc2nnc(CC(C)(C)C)s2)c([N+](=O)[O-])cc1OC | 1.1% | -17.9% | 13.9%[59 µM] | 7.3% | -1.7%
COCCNCCCCOc1ccc(C)cc1[N+](=O)[O-] | -6.6% | 2.82µM* | ? | -20.8% | 56.2µM*
CC1=Nc2cc(C(=O)NCCc3ccc(Cl)cc3)ccc2Sc2ccc(C)cc21 | nt | -20.9% | -30.4%[59 µM] | 7.9% | -27.0%
Cc1csc(=O)n1CC(=O)OCC(=O)NNC(=O)c1ccccc1 | nt | 0.7% | 44.0% | 29.2% | -5.5%
